Screen size: about 5,500 compounds; about 2,000 (36%) were called active. Inconclusive results (about 18%) are left out. Cut-off read from the data, not from the text of the source: active = normalized growth mostly below about 0.91 (no sharp cut-off); inconclusive = no clear call, values can overlap the other calls; inactive = mostly above about 0.92. Some of the results follow.
Experiment: chemical genetic growth profiling, strain panel (AID 1159580);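 note: tested at 20 µM; growth read once vehicle control cultures reached saturation at 30 °C; 1 = growth at the plate median or of vehicle wells; lower values mean less growth of the strain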
Conditions: growth OD

Measured: normalized growth

CO[C@@]1(NC(=O)C(C(=O)O)c2ccc(O)cc2)C(=O)N2C(C(=O)O)=C(CSc3nnnn3C)CO[C@@H]21 (some centres not stated)
inactive: S. cerevisiae deletion strains, locus YJR075W, strain HOC1, hits give low values 1.02 | S. cerevisiae deletion strains, locus YKL009W, strain mrt4, hits give low values 1 | S. cerevisiae deletion strains, locus YKL068W, hits give low values 1.01 | S. cerevisiae deletion strains, locus YKL085W, strain MDH1 (second series), hits give low values 1.01 | S. cerevisiae deletion strains, locus YKL085W, strain MDH1, hits give low values 1.01 | S. cerevisiae deletion strains, locus YKL160W, strain elf1, hits give low values 0.962 | S. cerevisiae deletion strains, locus YKL190W, strain CNB1, hits give low values 1.02 | S. cerevisiae deletion strains, locus YKR001C, strain vps1, hits give low values 1.02 | S. cerevisiae deletion strains, locus YKR026C, strain gcn3, hits give low values 0.998 | S. cerevisiae deletion strains, locus YKR091W, strain srl3, hits give low values 0.976 | S. cerevisiae deletion strains, locus YLL001W, strain dnm1, hits give low values 0.922 | S. cerevisiae deletion strains, locus YLL026W, hits give low values 0.986 | S. cerevisiae deletion strains, locus YLL041C, strain sdh2, hits give low values 0.988 | S. cerevisiae deletion strains, locus YLR027C, strain aat2, hits give low values 1 | S. cerevisiae deletion strains, locus YLR039C, strain RIC1, hits give low values 1.02 | S. cerevisiae deletion strains, locus YLR058C, strain SHM2, hits give low values 1.01 | S. cerevisiae deletion strains, locus YLR102C, strain apc9, hits give low values 1.02 | S. cerevisiae deletion strains, locus YLR113W, strain HOG1, hits give low values 0.995 | S. cerevisiae deletion strains, locus YLR221C, strain rsa3, hits give low values 0.945 | S. cerevisiae deletion strains, locus YLR258W, strain gsy2, hits give low values 0.984 | S. cerevisiae deletion strains, locus YLR262C, strain YPT6 (second series), hits give low values 0.946 | S. cerevisiae deletion strains, locus YLR262C, strain YPT6, hits give low values 0.999 | S. cerevisiae deletion strains, locus YLR268W, strain sec22, hits give low values 1.04 | S. cerevisiae deletion strains, locus YLR320W, strain mms22, hits give low values 0.967 | S. cerevisiae deletion strains, locus YLR330W, strain CHS5, hits give low values 1.01 | S. cerevisiae deletion strains, locus YLR342W, strain FKS1 (second series), hits give low values 0.996 | S. cerevisiae deletion strains, locus YLR342W, strain FKS1, hits give low values 0.99 | S. cerevisiae deletion strains, locus YLR357W, strain rsc2, hits give low values 0.945 | S. cerevisiae deletion strains, locus YLR370C, strain arc18, hits give low values 0.978 | S. cerevisiae deletion strains, locus YLR371W, strain rom2, hits give low values 1.03 | S. cerevisiae deletion strains, locus YLR384C, strain iki3, hits give low values 0.982 | S. cerevisiae deletion strains, locus YLR418C, strain cdc73, hits give low values 1.02 | S. cerevisiae deletion strains, locus YML016C, strain PPZ1, hits give low values 1 | S. cerevisiae deletion strains, locus YML032C, strain rad52, hits give low values 1.03 | S. cerevisiae deletion strains, locus YML120C, strain ndi1, hits give low values 0.951 | S. cerevisiae deletion strains, locus YML124C, strain tub3, hits give low values 1.01 | S. cerevisiae deletion strains, locus YMR058W, strain fet3, hits give low values 0.975 | S. cerevisiae deletion strains, locus YMR078C, strain ctf18, hits give low values 1.02 | S. cerevisiae deletion strains, locus YMR125W, strain sto1, hits give low values 0.953 | S. cerevisiae deletion strains, locus YMR129W, hits give low values 0.994 | S. cerevisiae deletion strains, locus YMR205C, strain PFK2, hits give low values 0.946 | S. cerevisiae deletion strains, locus YMR223W, strain ubp8, hits give low values 0.985 | S. cerevisiae deletion strains, locus YMR231W, strain pep5, hits give low values 0.991 | S. cerevisiae deletion strains, locus YMR263W, strain SAP30, hits give low values 1.02 | S. cerevisiae deletion strains, locus YMR307W, strain GAS1, hits give low values 0.971 | S. cerevisiae deletion strains, locus YNL067W, strain RPL9B, hits give low values 1.02 | S. cerevisiae deletion strains, locus YNL071W, strain lat1, hits give low values 0.989 | S. cerevisiae deletion strains, locus YNL128W, strain TEP1, hits give low values 1.01 | S. cerevisiae deletion strains, locus YNL153C, strain GIM3, hits give low values 1.01 | S. cerevisiae deletion strains, locus YNL183C, strain NPR1, hits give low values 0.949 | S. cerevisiae deletion strains, locus YNL209W, strain ssb2, hits give low values 0.978 | S. cerevisiae deletion strains, locus YNL233W, strain BNI4, hits give low values 1.01 | S. cerevisiae deletion strains, locus YNL248C, strain rpa49, hits give low values 1 | S. cerevisiae deletion strains, locus YNL250W, strain rad50, hits give low values 1.02 | S. cerevisiae deletion strains, locus YNL271C, strain bni1, hits give low values 1.01 | S. cerevisiae deletion strains, locus YNL298W, strain CLA4, hits give low values 1.02 | S. cerevisiae deletion strains, locus YNL307C, strain MCK1, hits give low values 1.01 | S. cerevisiae deletion strains, locus YNL322C, strain KRE1 (second series), hits give low values 0.971 | S. cerevisiae deletion strains, locus YNL322C, strain KRE1, hits give low values 1.01 | S. cerevisiae deletion strains, locus YNR049C, strain mso1, hits give low values 0.972 | S. cerevisiae deletion strains, locus YNR052C, strain pop2, hits give low values 1.02 | S. cerevisiae deletion strains, locus YOL006C, strain TOP1, hits give low values 1.06 | S. cerevisiae deletion strains, locus YOL012C, strain htz1 0.996 | S. cerevisiae deletion strains, locus YOL147C, strain pex11, hits give low values 1.01 | S. cerevisiae deletion strains, locus YOR001W, strain rrp6, hits give low values 1.01 | S. cerevisiae deletion strains, locus YOR061W, strain CKA2, hits give low values 1 | S. cerevisiae deletion strains, locus YOR069W, strain VPS5, hits give low values 1.01 | S. cerevisiae deletion strains, locus YOR070C, strain gyp1, hits give low values 0.992 | S. cerevisiae deletion strains, locus YOR080W, strain dia2, hits give low values 0.987 | S. cerevisiae deletion strains, locus YOR083W, strain WHI5, hits give low values 0.961 | S. cerevisiae deletion strains, locus YOR106W, strain vam3, hits give low values 0.973 | S. cerevisiae deletion strains, locus YOR136W, strain idh2, hits give low values 1.02 | S. cerevisiae deletion strains, locus YOR144C, strain elg1, hits give low values 1.02 | S. cerevisiae deletion strains, locus YOR184W, strain ser1, hits give low values 1.02 | S. cerevisiae deletion strains, locus YOR231W, strain MKK1, hits give low values 1 | S. cerevisiae deletion strains, locus YOR265W, strain rbl2, hits give low values 0.998 | S. cerevisiae deletion strains, locus YOR270C, strain vph1, hits give low values 0.967 | S. cerevisiae deletion strains, locus YOR290C, strain snf2, hits give low values 0.917 | S. cerevisiae deletion strains, locus YOR316C, strain cot1, hits give low values 1.02 | S. cerevisiae deletion strains, locus YPL051W, strain arl3, hits give low values 0.983 | S. cerevisiae deletion strains, locus YPL055C, strain LGE1, hits give low values 1.02 | S. cerevisiae deletion strains, locus YPL078C, strain atp4, hits give low values 0.97 | S. cerevisiae deletion strains, locus YPL106C, strain sse1, hits give low values 0.94 | S. cerevisiae deletion strains, locus YPL240C, strain hsp82, hits give low values 0.981 | S. cerevisiae deletion strains, locus YPL241C, strain CIN2, hits give low values 1 | S. cerevisiae deletion strains, locus YPL256C, strain CLN2, hits give low values 0.961 | S. cerevisiae deletion strains, locus YPR119W, strain clb2, hits give low values 1.02 | S. cerevisiae deletion strains, locus YPR141C, strain kar3, hits give low values 1.02 | S. cerevisiae deletion strains, locus YPR163C, strain tif3, hits give low values 1.02 | S. cerevisiae deletion strains, locus YPR167C, strain met16, hits give low values 1.02 | S. cerevisiae deletion strains, strain wtn01, hits give low values 1.02 | S. cerevisiae strains, strain wild type, hits give low values 1.01

Source: PubChem BioAssay AID1159580 (chemical genetic matrix, 2015)
